We go through one sequence from article PMC7862700, “An all-to-all approach to the identification of sequence-specific readers for epigenetic DNA modifications on cytosine”.

Test in all cases: DAPPL (digital affinity profiling via proximity ligation, sequencing); 10 mM Tris-HCl pH 7.5, 50 mM NaCl, 1 mM DTT, 4% glycerol, room temperature, 30 min; GST-TFs on glutathione beads, 16-mer random dsDNA library, 0.1% formaldehyde crosslink after washing; high values mean tight binding
In one test the target is T1, FEV (Homo sapiens, UniProt Q99581 1-238).
T1 sequence: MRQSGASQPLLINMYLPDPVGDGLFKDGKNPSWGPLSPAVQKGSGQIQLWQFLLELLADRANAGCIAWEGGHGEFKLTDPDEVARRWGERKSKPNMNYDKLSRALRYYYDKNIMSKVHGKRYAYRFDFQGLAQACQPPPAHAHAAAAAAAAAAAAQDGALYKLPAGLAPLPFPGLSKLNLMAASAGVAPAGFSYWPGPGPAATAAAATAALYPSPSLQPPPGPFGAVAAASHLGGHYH
As to conditions: protein: recombinant; tags: N-terminal GST; dsDNA, one strand shown. In outline: (§1)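 Binding signal is each hexamer's read frequency for a factor divided by its frequency in the tag-only sample. The factors were GST-fused human transcription factors from yeast, captured on glutathione beads, DNA-barcoded and pooled with that sample. Pools were incubated with 200 nmole of a random double-stranded 16-mer DNA library in Tris/NaCl/DTT/glycerol buffer at room temperature for 30 min, then washed, crosslinked with 0.1% formaldehyde, proximity-ligated with BsaI/T4 ligase (1 h, 37 °C), PCR-amplified and sequenced on an Illumina NextSeq500.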

A further test deals with ETV5 (Homo sapiens, UniProt P41161 1-510). As to conditions: protein: recombinant; tags: N-terminal GST; dsDNA, one strand shown. In outline: as §1
ETV5, sequence (P41161 whole entry): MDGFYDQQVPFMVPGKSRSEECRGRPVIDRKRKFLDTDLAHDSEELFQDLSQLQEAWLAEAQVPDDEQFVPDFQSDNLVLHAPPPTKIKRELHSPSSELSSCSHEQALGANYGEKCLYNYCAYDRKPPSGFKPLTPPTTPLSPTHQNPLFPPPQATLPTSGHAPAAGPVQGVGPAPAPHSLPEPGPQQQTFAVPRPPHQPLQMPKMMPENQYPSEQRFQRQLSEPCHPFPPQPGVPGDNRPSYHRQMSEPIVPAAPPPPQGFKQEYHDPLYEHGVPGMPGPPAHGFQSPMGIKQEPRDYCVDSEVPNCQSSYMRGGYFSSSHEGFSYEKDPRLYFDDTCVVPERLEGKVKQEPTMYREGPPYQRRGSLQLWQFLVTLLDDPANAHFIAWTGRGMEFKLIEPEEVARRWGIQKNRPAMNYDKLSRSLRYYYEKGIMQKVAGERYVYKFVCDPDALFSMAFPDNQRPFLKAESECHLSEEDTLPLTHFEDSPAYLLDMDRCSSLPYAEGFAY
Another test concerns the target HSF1 (Homo sapiens, UniProt Q00613 1-529). Conditions: protein: recombinant; tags: N-terminal GST; chain copies: 3; dsDNA, one strand shown. The essentials: as §1
In a further test the target is T2, SPIC (Homo sapiens, UniProt Q8N5J4 1-248).
T2 sequence: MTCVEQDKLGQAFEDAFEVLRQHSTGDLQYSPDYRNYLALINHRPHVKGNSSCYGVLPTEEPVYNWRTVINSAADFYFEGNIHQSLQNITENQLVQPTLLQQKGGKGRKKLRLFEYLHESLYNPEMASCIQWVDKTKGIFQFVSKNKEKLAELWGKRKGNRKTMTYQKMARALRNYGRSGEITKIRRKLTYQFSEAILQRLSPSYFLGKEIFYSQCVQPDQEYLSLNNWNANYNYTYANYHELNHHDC
Conditions: protein: recombinant; tags: N-terminal GST; dsDNA, one strand shown. The essentials: as §1

A further test concerns the target ELF4 (Homo sapiens, UniProt Q99607 1-663). As to conditions: protein: recombinant; tags: N-terminal GST; dsDNA, one strand shown. In outline:
as §1

The next test deals with T3, ELK4 (Homo sapiens, UniProt P28324-2 1-405).
T3 sequence: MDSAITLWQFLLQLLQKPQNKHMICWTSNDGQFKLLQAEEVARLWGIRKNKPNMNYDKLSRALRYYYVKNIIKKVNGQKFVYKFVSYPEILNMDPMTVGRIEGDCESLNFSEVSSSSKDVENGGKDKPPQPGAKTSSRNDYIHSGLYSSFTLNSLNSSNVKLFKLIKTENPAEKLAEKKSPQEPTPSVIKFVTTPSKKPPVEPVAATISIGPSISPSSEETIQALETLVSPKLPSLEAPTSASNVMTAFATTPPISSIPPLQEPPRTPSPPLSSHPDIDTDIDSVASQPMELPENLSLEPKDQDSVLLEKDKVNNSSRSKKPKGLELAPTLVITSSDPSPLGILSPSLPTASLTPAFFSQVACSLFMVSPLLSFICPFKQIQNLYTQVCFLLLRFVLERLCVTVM
Conditions: protein: recombinant; tags: N-terminal GST; dsDNA, one strand shown. In outline: as §1

The next test addresses T4, ETV2 (Homo sapiens, UniProt O00321 1-342).
T4 sequence: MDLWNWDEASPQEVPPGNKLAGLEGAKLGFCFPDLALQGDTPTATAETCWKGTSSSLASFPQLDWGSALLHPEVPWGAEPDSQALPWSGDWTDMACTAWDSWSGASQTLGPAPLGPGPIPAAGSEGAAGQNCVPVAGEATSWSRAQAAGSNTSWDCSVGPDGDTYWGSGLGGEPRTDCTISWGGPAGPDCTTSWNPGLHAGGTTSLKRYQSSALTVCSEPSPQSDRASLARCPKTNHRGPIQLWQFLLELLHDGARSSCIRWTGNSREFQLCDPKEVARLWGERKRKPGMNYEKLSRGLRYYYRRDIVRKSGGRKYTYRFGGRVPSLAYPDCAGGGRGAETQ
As to conditions: protein: recombinant; tags: N-terminal GST; dsDNA, one strand shown. In outline: as §1

A further test has as its target T5, ELF3 (Homo sapiens, UniProt P78545 1-371).
T5 sequence: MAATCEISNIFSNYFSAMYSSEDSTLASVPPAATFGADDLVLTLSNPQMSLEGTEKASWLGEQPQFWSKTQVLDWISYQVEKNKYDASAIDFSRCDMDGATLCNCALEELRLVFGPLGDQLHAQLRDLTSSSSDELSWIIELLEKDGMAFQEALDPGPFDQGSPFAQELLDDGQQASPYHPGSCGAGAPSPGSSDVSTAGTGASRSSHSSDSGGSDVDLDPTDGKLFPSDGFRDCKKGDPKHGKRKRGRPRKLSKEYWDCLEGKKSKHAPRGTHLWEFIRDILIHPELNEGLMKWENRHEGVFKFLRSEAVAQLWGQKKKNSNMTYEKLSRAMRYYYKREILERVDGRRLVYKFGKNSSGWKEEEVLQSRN
Conditions: protein: recombinant; tags: N-terminal GST; dsDNA, one strand shown. The essentials:
as §1

The next test deals with CRX (Homo sapiens, UniProt O43186 1-299). As to conditions: protein: recombinant; tags: N-terminal GST; dsDNA, one strand shown. The essentials: as §1
CRX, sequence (O43186 whole entry): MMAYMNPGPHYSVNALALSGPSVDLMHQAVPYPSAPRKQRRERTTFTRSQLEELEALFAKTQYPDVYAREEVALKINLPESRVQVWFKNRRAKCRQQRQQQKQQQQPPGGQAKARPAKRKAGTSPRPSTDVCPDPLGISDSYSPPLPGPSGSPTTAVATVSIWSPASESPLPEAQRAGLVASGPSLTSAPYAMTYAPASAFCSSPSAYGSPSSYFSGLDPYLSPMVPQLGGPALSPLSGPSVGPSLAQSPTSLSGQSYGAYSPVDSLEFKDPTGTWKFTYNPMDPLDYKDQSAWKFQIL
The next test deals with ETV1 (Homo sapiens, UniProt P50549 1-477). As to conditions: protein: recombinant; tags: N-terminal GST; dsDNA, one strand shown. The essentials:
as §1

The next test addresses T6, ERF (Homo sapiens, UniProt P50548 1-548).
T6 sequence: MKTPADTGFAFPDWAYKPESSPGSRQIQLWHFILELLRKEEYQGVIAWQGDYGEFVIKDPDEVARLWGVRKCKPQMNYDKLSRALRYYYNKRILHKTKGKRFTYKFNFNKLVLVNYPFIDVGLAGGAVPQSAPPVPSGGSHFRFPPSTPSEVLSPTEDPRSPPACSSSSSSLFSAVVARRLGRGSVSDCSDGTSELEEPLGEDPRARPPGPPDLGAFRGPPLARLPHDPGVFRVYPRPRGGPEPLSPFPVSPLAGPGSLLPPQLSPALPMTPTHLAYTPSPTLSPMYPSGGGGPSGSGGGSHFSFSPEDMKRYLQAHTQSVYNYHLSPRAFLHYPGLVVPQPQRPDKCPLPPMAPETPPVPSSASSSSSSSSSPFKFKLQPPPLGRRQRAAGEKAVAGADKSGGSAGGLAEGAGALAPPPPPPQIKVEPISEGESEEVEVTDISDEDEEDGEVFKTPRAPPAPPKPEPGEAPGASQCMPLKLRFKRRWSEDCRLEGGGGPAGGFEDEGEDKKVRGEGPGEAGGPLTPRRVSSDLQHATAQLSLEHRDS
Conditions: protein: recombinant; tags: N-terminal GST; dsDNA, one strand shown. In outline:
as §1

A further test deals with T7, ETV3L (Homo sapiens, UniProt Q6ZN32 1-361).
T7 sequence: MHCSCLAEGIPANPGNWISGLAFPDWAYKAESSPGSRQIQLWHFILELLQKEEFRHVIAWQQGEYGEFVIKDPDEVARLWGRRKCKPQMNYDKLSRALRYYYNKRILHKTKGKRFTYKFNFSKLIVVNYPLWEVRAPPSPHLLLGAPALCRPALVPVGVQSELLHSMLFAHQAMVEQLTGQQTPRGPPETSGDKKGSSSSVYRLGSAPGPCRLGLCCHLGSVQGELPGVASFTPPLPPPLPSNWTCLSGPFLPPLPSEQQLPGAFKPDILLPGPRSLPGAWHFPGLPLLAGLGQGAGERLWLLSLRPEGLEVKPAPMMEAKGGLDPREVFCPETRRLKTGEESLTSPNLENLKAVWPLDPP
Conditions: protein: recombinant; tags: N-terminal GST; dsDNA, one strand shown. In outline: as §1

The target of the next test is T8, ETS2 (Homo sapiens, UniProt P15036 1-469).
T8 sequence: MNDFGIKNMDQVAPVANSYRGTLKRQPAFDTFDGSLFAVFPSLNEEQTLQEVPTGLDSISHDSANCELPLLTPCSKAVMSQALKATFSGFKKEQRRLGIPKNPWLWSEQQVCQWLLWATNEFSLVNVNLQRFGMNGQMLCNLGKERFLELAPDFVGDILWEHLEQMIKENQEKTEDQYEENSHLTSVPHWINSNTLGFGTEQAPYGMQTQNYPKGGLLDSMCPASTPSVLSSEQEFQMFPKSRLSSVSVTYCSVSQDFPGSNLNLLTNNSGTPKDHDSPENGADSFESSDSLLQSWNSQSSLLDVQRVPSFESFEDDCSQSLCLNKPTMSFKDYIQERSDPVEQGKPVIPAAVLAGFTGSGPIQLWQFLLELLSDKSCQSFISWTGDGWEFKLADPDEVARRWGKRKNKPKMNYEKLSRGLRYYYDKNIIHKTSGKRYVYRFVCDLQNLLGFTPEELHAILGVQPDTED
Conditions: protein: recombinant; tags: N-terminal GST; dsDNA, one strand shown. The essentials: as §1

The target in another test is T9, SPDEF (Homo sapiens, UniProt O95238 1-335).
T9 sequence: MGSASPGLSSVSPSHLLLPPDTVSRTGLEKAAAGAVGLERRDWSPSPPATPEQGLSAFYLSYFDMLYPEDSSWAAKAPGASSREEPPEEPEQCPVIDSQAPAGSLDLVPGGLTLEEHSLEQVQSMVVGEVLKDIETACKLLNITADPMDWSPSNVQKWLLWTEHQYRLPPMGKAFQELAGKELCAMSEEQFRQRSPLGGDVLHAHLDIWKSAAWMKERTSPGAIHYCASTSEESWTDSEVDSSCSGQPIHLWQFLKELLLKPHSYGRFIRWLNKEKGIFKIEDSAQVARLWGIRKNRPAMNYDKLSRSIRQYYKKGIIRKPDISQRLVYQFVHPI
Conditions: protein: recombinant; tags: N-terminal GST; dsDNA, one strand shown. In outline:
as §1

A further test addresses T10, ETV7 (Homo sapiens, UniProt Q9Y603 1-341).
T10 sequence: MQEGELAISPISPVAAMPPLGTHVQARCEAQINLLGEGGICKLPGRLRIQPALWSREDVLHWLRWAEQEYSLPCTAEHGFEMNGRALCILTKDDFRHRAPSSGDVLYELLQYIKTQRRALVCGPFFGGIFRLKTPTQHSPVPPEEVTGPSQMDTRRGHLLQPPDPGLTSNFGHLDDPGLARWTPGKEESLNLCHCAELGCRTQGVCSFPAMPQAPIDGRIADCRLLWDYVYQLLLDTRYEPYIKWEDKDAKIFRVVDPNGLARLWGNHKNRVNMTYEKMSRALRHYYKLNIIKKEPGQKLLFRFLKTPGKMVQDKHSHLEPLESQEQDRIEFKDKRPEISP
As to conditions: protein: recombinant; tags: N-terminal GST; dsDNA, one strand shown. The essentials: as §1

The next test deals with T11, ELF5 (Homo sapiens, UniProt Q9UKW6-2 1-255).
T11 sequence: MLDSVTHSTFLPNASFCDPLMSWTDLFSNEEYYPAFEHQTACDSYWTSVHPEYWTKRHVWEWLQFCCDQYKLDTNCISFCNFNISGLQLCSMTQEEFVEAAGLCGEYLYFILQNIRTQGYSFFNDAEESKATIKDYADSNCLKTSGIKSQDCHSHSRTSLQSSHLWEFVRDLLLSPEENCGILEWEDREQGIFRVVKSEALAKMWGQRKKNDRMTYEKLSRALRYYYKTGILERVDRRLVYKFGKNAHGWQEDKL
As to conditions: protein: recombinant; tags: N-terminal GST; dsDNA, one strand shown. The essentials: as §1

A further test deals with T12, ETV3 (Homo sapiens, UniProt P41162-2 1-143).
T12 sequence: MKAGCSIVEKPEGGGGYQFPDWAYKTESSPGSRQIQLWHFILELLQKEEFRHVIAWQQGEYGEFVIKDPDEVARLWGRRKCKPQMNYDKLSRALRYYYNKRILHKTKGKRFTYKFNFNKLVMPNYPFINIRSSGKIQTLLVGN
Conditions: protein: recombinant; tags: N-terminal GST; dsDNA, one strand shown. In outline: as §1

A further test has as its target ETV6 (Homo sapiens, UniProt P41212 1-452). As to conditions: protein: recombinant; tags: N-terminal GST; dsDNA, one strand shown. The essentials: as §1

HSF1, sequence (Q00613 whole entry): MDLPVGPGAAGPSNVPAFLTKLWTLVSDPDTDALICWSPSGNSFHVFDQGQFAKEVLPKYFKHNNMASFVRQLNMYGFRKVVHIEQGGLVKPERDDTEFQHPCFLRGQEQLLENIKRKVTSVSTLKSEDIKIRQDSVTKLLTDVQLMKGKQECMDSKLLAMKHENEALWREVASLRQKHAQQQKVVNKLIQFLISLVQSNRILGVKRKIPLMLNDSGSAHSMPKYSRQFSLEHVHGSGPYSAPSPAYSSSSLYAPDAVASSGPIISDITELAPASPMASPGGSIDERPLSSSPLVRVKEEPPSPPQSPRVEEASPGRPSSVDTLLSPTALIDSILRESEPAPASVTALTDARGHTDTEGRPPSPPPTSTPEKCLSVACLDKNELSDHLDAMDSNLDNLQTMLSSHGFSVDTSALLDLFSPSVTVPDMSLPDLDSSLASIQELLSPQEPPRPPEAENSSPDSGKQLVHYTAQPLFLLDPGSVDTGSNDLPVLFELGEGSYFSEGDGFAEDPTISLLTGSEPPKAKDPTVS
ELF4, sequence (Q99607 whole entry): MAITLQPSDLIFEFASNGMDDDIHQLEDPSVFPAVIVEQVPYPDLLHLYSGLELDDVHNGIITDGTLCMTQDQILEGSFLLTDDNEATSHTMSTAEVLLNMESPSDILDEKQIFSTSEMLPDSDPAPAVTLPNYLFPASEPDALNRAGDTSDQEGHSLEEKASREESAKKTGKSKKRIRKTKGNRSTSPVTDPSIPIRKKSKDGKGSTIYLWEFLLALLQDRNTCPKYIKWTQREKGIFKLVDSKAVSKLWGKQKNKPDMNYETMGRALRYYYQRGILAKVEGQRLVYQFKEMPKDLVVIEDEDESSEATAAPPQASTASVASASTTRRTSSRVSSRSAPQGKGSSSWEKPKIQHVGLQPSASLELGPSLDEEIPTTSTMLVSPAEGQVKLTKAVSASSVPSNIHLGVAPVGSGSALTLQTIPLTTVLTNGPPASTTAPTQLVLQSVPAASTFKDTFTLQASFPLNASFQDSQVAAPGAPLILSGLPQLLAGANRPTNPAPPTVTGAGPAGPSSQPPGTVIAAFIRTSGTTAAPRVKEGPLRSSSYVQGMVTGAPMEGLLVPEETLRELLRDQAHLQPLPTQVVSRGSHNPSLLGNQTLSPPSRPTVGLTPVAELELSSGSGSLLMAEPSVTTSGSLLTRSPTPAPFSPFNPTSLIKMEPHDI
ETV1, sequence (P50549 whole entry): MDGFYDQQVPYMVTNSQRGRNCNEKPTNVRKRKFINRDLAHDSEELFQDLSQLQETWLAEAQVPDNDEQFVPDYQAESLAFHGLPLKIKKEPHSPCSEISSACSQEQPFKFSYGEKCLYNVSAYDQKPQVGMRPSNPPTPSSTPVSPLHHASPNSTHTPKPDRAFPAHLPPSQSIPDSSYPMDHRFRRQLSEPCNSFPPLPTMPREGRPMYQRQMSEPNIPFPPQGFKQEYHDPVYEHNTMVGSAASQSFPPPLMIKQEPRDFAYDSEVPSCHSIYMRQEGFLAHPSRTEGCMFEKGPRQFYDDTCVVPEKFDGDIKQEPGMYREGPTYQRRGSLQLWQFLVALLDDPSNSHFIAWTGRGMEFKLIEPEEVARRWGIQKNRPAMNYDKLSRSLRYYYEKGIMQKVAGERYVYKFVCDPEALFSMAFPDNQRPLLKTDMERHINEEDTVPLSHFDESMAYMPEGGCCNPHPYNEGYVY
ETV6, sequence (P41212 whole entry): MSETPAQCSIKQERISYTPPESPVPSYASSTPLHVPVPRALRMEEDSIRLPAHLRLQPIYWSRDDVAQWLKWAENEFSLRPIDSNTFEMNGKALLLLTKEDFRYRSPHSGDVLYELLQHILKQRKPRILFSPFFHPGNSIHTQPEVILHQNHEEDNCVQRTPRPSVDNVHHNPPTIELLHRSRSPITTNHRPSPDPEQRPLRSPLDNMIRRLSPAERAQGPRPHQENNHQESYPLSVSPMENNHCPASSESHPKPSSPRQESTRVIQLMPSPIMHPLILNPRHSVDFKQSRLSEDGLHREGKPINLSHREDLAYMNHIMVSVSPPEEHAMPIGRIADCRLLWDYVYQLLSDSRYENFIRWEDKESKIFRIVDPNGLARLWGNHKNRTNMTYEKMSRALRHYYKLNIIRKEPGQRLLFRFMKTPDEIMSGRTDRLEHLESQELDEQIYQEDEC

On to TACCAC, for which the binding signal was 1.3 fold enrichment (6-mer frequency, TF over GST control) with FEV; 1.19 fold enrichment (6-mer frequency, TF over GST control) in the test with ETV5; 1.12 fold enrichment (6-mer frequency, TF over GST control) with HSF1; 1.25 fold enrichment (6-mer frequency, TF over GST control) in the test with SPIC; 1.23 fold enrichment (6-mer frequency, TF over GST control) in the test with ELF4; 1.18 fold enrichment (6-mer frequency, TF over GST control) with ELK4. The binding signal with ETV2 is 1.2 fold enrichment (6-mer frequency, TF over GST control); with ELF3 it was 1.25 fold enrichment (6-mer frequency, TF over GST control); with CRX, 1.17 fold enrichment (6-mer frequency, TF over GST control); with ETV1 it was 1.24 fold enrichment (6-mer frequency, TF over GST control); with ERF, 1.21 fold enrichment (6-mer frequency, TF over GST control); with ETV3L, 1.26 fold enrichment (6-mer frequency, TF over GST control). Also, the binding signal is 1.27 fold enrichment (6-mer frequency, TF over GST control) in the test with ETS2; 1.16 fold enrichment (6-mer frequency, TF over GST control) with SPDEF; 1.15 fold enrichment (6-mer frequency, TF over GST control) with ETV7; 1.29 fold enrichment (6-mer frequency, TF over GST control) with ELF5; 1.2 fold enrichment (6-mer frequency, TF over GST control) with ETV3; 1.21 fold enrichment (6-mer frequency, TF over GST control) in the test with ETV6.
